Measurements from PubChem BioAssay (NCI).
Several values for one entry are separate records, joined by “and”; a condition that tells them apart may be missing. Equal entries are not always repeated. This is part of a sample that, as a whole, favours compounds with a hit. Of some 79,000 tested, about 15% had one in any assay. Activity calls are given as the source filed them. Cut-off read from the data, not from the text of the source: active = growth inhibition above about 70%; inactive = the rest.

What was measured:
[1] = NCI Yeast Anticancer Drug Screen. Data for the rad52 strain (AID 147);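 note: 0% = growth of vehicle-treated control cultures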; conditions: S. cerevisiae rad52 mutant growth inhibition, hits give high values
Method in brief: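 Yeast strain carrying a DNA damage repair alteration was exposed to test compounds. Growth inhibition was measured relative to vehicle-treated controls.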

[2] = NCI Yeast Anticancer Drug Screen. Data for the wt1 strain (AID 149);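 note: 0% = growth of vehicle-treated wt1 cultures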; conditions: S. cerevisiae wt1 strain (SPY 50644) growth inhibition, hits give high values
Method in brief: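 Compounds are added to wt1 yeast cultures. Growth is then measured. Inhibition is expressed relative to vehicle-treated controls.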

[3] = NCI Yeast Anticancer Drug Screen. Data for the rad50EPP+ strain (AID 151);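 note: 0% = growth of vehicle-treated control cultures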; conditions: S. cerevisiae rad50 mutant strain, hits give high values
Method in brief: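 Yeast strain carrying rad50 alteration (rad50EPP+) exposed to compounds; growth inhibition measured relative to vehicle-treated controls.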

[4] = NCI Yeast Anticancer Drug Screen. Data for the mgt1 strain (AID 153); conditions: S. cerevisiae mgt1 mutant growth inhibition, hits give high values
Method in brief: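 Yeast mgt1 strain (DNA repair/cell-cycle alteration panel) exposed to compounds; growth inhibition measured relative to vehicle-treated controls.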

[5] = NCI Yeast Anticancer Drug Screen. Data for the rad50 strain (AID 155);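 note: 0% = growth of vehicle-only cultures of the same strain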; conditions: S. cerevisiae rad50 strain growth inhibition, hits give high values
Method in brief: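 Inhibition values express reduced yeast growth in compound-treated cultures relative to vehicle-treated controls.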

[6] = NCI Yeast Anticancer Drug Screen. Data for the mec2-1 strain (AID 157); conditions: S. cerevisiae mec2-1 strain, hits give high values
Method in brief: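 mec2-1 yeast strain, carrying an alteration in DNA damage repair or cell cycle control, was exposed to compounds; growth inhibition was measured relative to vehicle-treated controls.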

[7] = NCI Yeast Anticancer Drug Screen. Data for the rad14 strain (AID 159);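 note: 0% = growth of vehicle-treated control cultures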; conditions: S. cerevisiae rad14 strain growth inhibition, hits give high values
Method in brief: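 A mutant yeast strain defective in DNA damage repair is treated with compound; inhibition of its growth is scored against untreated, vehicle-exposed cultures.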

[8] = NCI Yeast Anticancer Drug Screen. Data for the sgs1 mgt1 strain (AID 161);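 note: 0% = growth of cultures given vehicle only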; conditions: S. cerevisiae sgs1 mgt1 strain, hits give high values
Method in brief: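 Percent growth inhibition was derived by comparing compound-exposed mutant yeast with vehicle-exposed cultures. The strain carries alterations in DNA damage repair.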

[9] = NCI Yeast Anticancer Drug Screen. Data for the CLN2oe strain (AID 163);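 note: 0% = growth of vehicle-only control cultures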; conditions: S. cerevisiae CLN2oe strain, hits give high values
Method in brief: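 Yeast cells carrying a defined cell-cycle control alteration were exposed to test compounds. Growth inhibition was scored against vehicle-treated control cultures.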

[10] = NCI Yeast Anticancer Drug Screen. Data for the cln2 rad14 strain (AID 165);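 note: 0% = growth equal to vehicle treated cultures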; conditions: S. cerevisiae cln2 rad14 strain, hits give high values
Method in brief: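 Yeast carrying cln2 and rad14 alterations (cell cycle control and DNA damage repair) were exposed to compounds. Growth inhibition was measured against vehicle-treated controls.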

[11] = NCI Yeast Anticancer Drug Screen. Data for the bub3 strain (AID 167); conditions: S. cerevisiae bub3 mutant strain, hits give high values
Method in brief: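 Steps: expose the mutant yeast strain to compound; grow alongside vehicle-treated cultures; measure growth; express inhibition against the vehicle cultures.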

[12] = NCI Yeast Anticancer Drug Screen. Data for the wt2 strain (AID 169);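 note: 0% = growth of vehicle-treated yeast cultures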; conditions: S. cerevisiae wt2 strain growth inhibition, hits give high values
Method in brief: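 Yeast cells were exposed to test compounds, and growth inhibition was measured relative to vehicle-treated controls.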

[13] = NCI Yeast Anticancer Drug Screen. Data for the mlh1 strain (AID 171);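 note: 0% = growth of vehicle-treated control cultures of the same strain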; conditions: S. cerevisiae mlh1 strain growth inhibition, hits give high values
Method in brief: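 Yeast carrying a defined genetic alteration in DNA damage repair or cell cycle control were exposed to test compounds. Growth inhibition was measured relative to vehicle-treated controls.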

[14] = NCI Yeast Anticancer Drug Screen. Data for the sgs1 strain (AID 173);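 note: 0% = growth of vehicle-only control cultures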; conditions: S. cerevisiae sgs1 mutant, hits give high values
Method in brief: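 Yeast mutant strains carrying defined defects in DNA damage repair or cell cycle control were exposed to test compounds. Growth inhibition was scored against vehicle-treated controls.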

[15] = NCI Yeast Anticancer Drug Screen. Data for the mlh1 rad18 strain (AID 175); conditions: S. cerevisiae mlh1 rad18 strain growth inhibition, hits give high values
Method in brief: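 Growth inhibition of the yeast strain was measured after compound exposure and expressed relative to vehicle-treated controls. The strain carries defined defects in DNA damage repair.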

[16] = NCI Yeast Anticancer Drug Screen. Data for the rad18 strain (AID 177); conditions: S. cerevisiae rad18 mutant growth inhibition, hits give high values
Method in brief: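 Yeast carrying a defined DNA damage repair alteration were exposed to compounds. Growth inhibition was expressed relative to vehicle-treated controls.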

[17] = at 5.0 µM (retest, dose inferred, filed as 0.5)
[18] = at 50.0 µM (retest, dose inferred, filed as 5.0)

Measured: growth inhibition

Cc1ccc(CC2(OCCN(C)C)CCC(C(C)(C)C)CC2)cc1 (stereo unspecified)
active: [1]; at 100.0 µM 98% | [2]; at 100.0 µM 99% | [3]; at 100.0 µM 97% | [4]; at 33.0 µM 84% | [4]; at 100.0 µM 99% | [5]; [18] 100% | [5]; at 50.0 µM 98.6% and 98.5% | [5]; at 100.0 µM 98% | [6]; [18] 99% and 93% | [6]; at 50.0 µM 98.5% and 99.3% | [6]; at 100.0 µM 99% | [7]; at 33.0 µM 92% | [7]; at 100.0 µM 98% | [8]; [18] 85% and 91% | [8]; at 50.0 µM 98.7% and 99.4% | [9]; at 100.0 µM 98% | [10]; [18] 89% and 76% | [10]; at 50.0 µM 99.2% and 99.5% | [11]; [18] 99% | [11]; at 50.0 µM 87.5% and 99.2% | [11]; at 100.0 µM 98% | [12]; at 100.0 µM 99% | [13]; at 33.0 µM 85% | [13]; at 100.0 µM 98% | [14]; at 33.0 µM 82% | [14]; at 100.0 µM 99% | [15]; [18] 100% and 99% | [15]; at 50.0 µM 99.5% and 99.4% | [16]; at 100.0 µM 98%
inactive: [1]; at 1.2 µM 8% | [1]; at 3.7 µM 3% | [1]; at 11.0 µM 8% | [1]; at 33.0 µM 37% | [2]; at 1.2 µM 9% | [2]; at 3.7 µM 12% | [2]; at 11.0 µM -5% | [2]; at 33.0 µM 9% | [3]; at 1.2 µM -4% | [3]; at 3.7 µM -9% | [3]; at 11.0 µM -3% | [3]; at 33.0 µM -2% | [4]; at 1.2 µM 14% | [4]; at 3.7 µM 12% | [4]; at 11.0 µM 21% | [5]; at 1.2 µM -3% | [5]; at 3.7 µM 0% | [5]; [17] 13% and 12% | [5]; at 11.0 µM 7% | [5]; at 33.0 µM 64% | [6]; at 1.2 µM -7% | [6]; at 3.7 µM -11% | [6]; [17] -8% and -7% | [6]; at 11.0 µM -7% | [6]; at 33.0 µM 43% | [7]; at 1.2 µM -7% | [7]; at 3.7 µM -3% | [7]; at 11.0 µM 15% | [8]; [17] -5% and -7% | [9]; at 1.2 µM -23% | [9]; at 3.7 µM -18% | [9]; at 11.0 µM -11% | [9]; at 33.0 µM 42% | [10]; [17] 20% and 10% | [11]; at 1.2 µM -23% | [11]; at 3.7 µM -24% | [11]; [17] 11% and 7% | [11]; at 11.0 µM -11% | [11]; at 33.0 µM 6% | [12]; at 1.2 µM -19% | [12]; at 3.7 µM -8% | [12]; at 11.0 µM -16% | [12]; at 33.0 µM 36% | [13]; at 1.2 µM 3% | [13]; at 3.7 µM -1% | [13]; at 11.0 µM 13% | [14]; at 1.2 µM 24% | [14]; at 3.7 µM 26% | [14]; at 11.0 µM 41% | [15]; [17] 9% and 10% | [16]; at 1.2 µM 3% | [16]; at 3.7 µM -14% | [16]; at 11.0 µM -12% | [16]; at 33.0 µM 36%

CC(C)(C)N=C(NO)c1ccccc1
inactive: [1]; at 1.2 µM 0% | [1]; at 3.7 µM 1% | [1]; at 11.0 µM 8% | [1]; at 33.0 µM 25% | [1]; at 100.0 µM 68% | [2]; at 1.2 µM 0% | [2]; at 3.7 µM 0% | [2]; at 11.0 µM 5% | [2]; at 33.0 µM 8% | [2]; at 100.0 µM 45% | [3]; at 1.2 µM 0% | [3]; at 3.7 µM 3% | [3]; at 11.0 µM 14% | [3]; at 33.0 µM 35% | [3]; at 100.0 µM 63% | [4]; at 1.2 µM -2% | [4]; at 3.7 µM 1% | [4]; at 11.0 µM 2% | [4]; at 33.0 µM 27% | [4]; at 100.0 µM 57% | [5]; at 1.2 µM -2% | [5]; at 3.7 µM -1% | [5]; [17] -6% | [5]; at 11.0 µM 2% | [5]; at 33.0 µM 14% | [5]; [18] 41% | [5]; at 100.0 µM 55% | [6]; at 1.2 µM -3% | [6]; at 3.7 µM 0% | [6]; [17] -2% | [6]; at 11.0 µM 2% | [6]; at 33.0 µM 12% | [6]; [18] 2% | [6]; at 50.0 µM 2.9% | [6]; at 100.0 µM 53% | [7]; at 1.2 µM -3% | [7]; at 3.7 µM -3% | [7]; at 11.0 µM 0% | [7]; at 33.0 µM 10% | [7]; at 100.0 µM 46% | [8]; [17] 7% | [8]; [18] 55% | [9]; at 1.2 µM -9% | [9]; at 3.7 µM -7% | [9]; at 11.0 µM -2% | [9]; at 33.0 µM -4% | [9]; at 100.0 µM 47% | [10]; [17] 8% | [10]; [18] 49% | [10]; at 50.0 µM 43.7% | [11]; at 1.2 µM -6% | [11]; at 3.7 µM -9% | [11]; [17] -11% | [11]; at 11.0 µM -4% | [11]; at 33.0 µM -9% | [11]; [18] 42% | [11]; at 50.0 µM 0.3% | [11]; at 100.0 µM 27% | [12]; at 1.2 µM 1% | [12]; at 3.7 µM 1% | [12]; at 11.0 µM 8% | [12]; at 33.0 µM 20% | [12]; at 100.0 µM 67% | [13]; at 1.2 µM 3% | [13]; at 3.7 µM 1% | [13]; at 11.0 µM 7% | [13]; at 33.0 µM 20% | [13]; at 100.0 µM 64% | [14]; at 1.2 µM 1% | [14]; at 3.7 µM 7% | [14]; at 11.0 µM 14% | [14]; at 33.0 µM 39% | [15]; [17] 3% | [16]; at 1.2 µM 1% | [16]; at 3.7 µM -1% | [16]; at 11.0 µM 38% | [16]; at 33.0 µM 38%
active: [5]; at 50.0 µM 70.2% | [8]; at 50.0 µM 74% | [14]; at 100.0 µM 76% | [15]; [18] 76% | [15]; at 50.0 µM 81.4% | [16]; at 100.0 µM 82%
